The text below walks through data of PubChem BioAssay (NCI).

The panel holds about 83,000 compounds, 20% with a hit somewhere; the sample as a whole holds those more often.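 Treatment: one concentration, 48 hours, 96-well format. Scoring: percent growth, with anything below 10 considered active.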 Active and inactive are the calls of the source.

The test system of the test is HL-60(TB) leukemia. As to the kind of experiment: NCI-60 one-dose screen, 48 h (100 = growth as untreated, 0 = no growth, -100 = all killed). The settings on record: 10 µM unless noted.
For the molecule `CC(C)[C@H]1c2[nH]c3ccccc3c2C[C@H]2C(=O)N(CCCCCCC(=O)NO)CC(=O)N12`, the growth is 96.1% (inactive).

For `CC(=O)C1=C(C)NC(NN)=NC1c1cccc(Cl)c1` (stereo unspecified), the growth was 115% (inactive).

For the molecule `CCOC(=O)/C(F)=C/C1CC1C1CCCCC1` (stereo unspecified), the growth is 98.7% (inactive).

In the case of `Nc1c(C(=O)c2ccc(Br)cc2)oc2nc(-c3cnccn3)cc(-c3cccs3)c12`, the growth was 100% (inactive).

As to `N/C(=N\c1nc2c(Cl)cccc2s1)C(Cl)(Cl)Cl`, the growth was 25.5% (inactive).

For `COc1cc(/C=C/C(=O)c2ccc(Cl)cc2)ccc1Oc1nc(NCCO)nc(N2CCOCC2)n1`, the growth is 93.7% (inactive).
